Records with an inconclusive call do not appear. A number with no mark means an inactive call. Calls of active or inactive are those of the source. Calls follow the shape of the dose curve; as a rule, active = well fitted cell-killing curve with a large enough effect; inconclusive = small, poorly fitted or top-dose-only effect, or effect the other way; inactive = no such curve, though single readings can be large or run the other way.
Assay: Viability qHTS for spleen associated tyrosine kinase inhibitor (SYKi) drug resistant MV4-11 cells (AID 1963824); also: nearly all actives have a fitted effect of over 35% in size
Details: SYKi-resistant MV4-11 viability, CellTiter-Glo, 72 h; series mostly up to 45 µM; viability, % of control: at the top concentration
Procedure, shortened: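 SYK-inhibitor-resistant MV4-11 AML cells were seeded at 500 per well onto compound and cultured 72 hours (37 °C, 5% CO2). CellTiter-Glo was then added, and after 10 min at room temperature, luminescence gave viability.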
For O=C1NC(=O)/C(=C\c2ccc(-c3ccc(F)cc3O)o2)S1, the Potency was 11.6 µM (active). For COC(=O)[C@@H](NC(=O)[C@H](CC(C)C)NC(=O)N(Cc1ccccc1)C[C@@H](O)[C@H](Cc1ccccc1)NC(=O)OC(C)(C)C)C(C)C, the Potency was 3.35 µM (active). In the case of CCC/C=C/C=C/C1CC(O)C2(O)C(=O)OCC12 (stereo not given), the “viability, % of control” value was 87.1%. For CC1(C)CC23[C@@H]4CC(=O)[C@@H]2COC(=O)[C@@H]3CC[C@H]41, the Potency was 1.64 µM (active). For CO[C@@H]1[C@@H](O[C@H]2O[C@@H](C)[C@H](O[C@@H]3C[C@](C)(O)[C@H](O)[C@@H](C)O3)[C@@H](N(C)C)[C@@H]2O)[C@@H](CC=O)C[C@@H](C)[C@@H](O[C@H]2CC[C@H](N(C)C)[C@H](C)O2)/C=C/C=C/C[C@@H](C)OC(=O)C[C@H]1O, the Potency was 10.3 µM (active). With O=[N+]([O-])c1cccc2[nH]c(CNc3nc(N4CCOCC4)nc4c3ncn4-c3ccsc3)nc12 the Potency was 0.0206 µM (active). In the case of COC1OC(OC)C(O)(CCC2(C)C(C)CCC3(C)C2CC(O)C(O)C32CO2)C1O (stereo not given), the “viability, % of control” value was 95.5% [at 17.3 µM]. With CCNC(=O)Nc1ccc(Oc2ncnc(N)c2/C=N/OC)cc1Cl the Potency was 18.6 µM (active). In the case of COC1C=C(C)C(O)(CO)C2(C)CCCC(C)(C)C12 (stereo not given), the “viability, % of control” value was 81.2%. In the case of COc1cc(-c2nc(N[C@H](CO)Cc3ccccc3)ccc2C(=O)NCCOc2ccccc2)cc(OC)c1OC, the Potency was 25.9 µM (active).

Source: PubChem BioAssay (NCATS)
Potency is read from the fitted curve at half-maximal effect.
